A word on the inhibition: it is the drop in the measured response relative to a control, in per cent.

For this assay, the target named is Glucose transporter (Leishmania mexicana) (UniProt O61059). The assay can be described thus: ST_JUDE_LEISH: Cytotoxicity at 2uM final concentration against transgenic Leishmania Mexicana promastigotes LmGT2 that are glucose transport deficient and complemented with the L. Mexicana glucose transporter 2. Activity is measured by DNA content using SYBR green in vitro. Type of assay: functional.
In the case of `COc1ccc2nccc([C@@H](O)CN3CCC(NC(=O)C(c4ccccc4C)N4CCC(Cc5ccccc5)CC4)CC3)c2c1` (stereo not given in full), the inhibition turned out to be 2.38%.
In the case of `COc1ccc(Nc2ncc3c(-c4cccc(NC(=O)Cc5cccnc5)c4)c[nH]c3n2)cc1OC`, the inhibition is -1.58%.
Take `N=C(N)NN=Cc1ccccc1OCc1ccccc1Cl`: the inhibition stood at 0.38%.
Consider `COc1ccc(F)cc1-c1cccc(CNC2CCN(CC3Cn4c(=O)ccc5ccc(F)c3c54)CC2)c1` (stereo not given), for which the inhibition is 18.8%.
In the case of `O=C(Cc1cccc2ccccc12)N1CCc2cc3nccc(N4CCN5CCC[C@H]5C4)c3cc21`, the inhibition was 10%.
With `CCCCSc1c(CNCCCCCCNCc2ccc3ccccc3c2SCCCC)ccc2ccccc12` the figure was 0.58%.
Take `Clc1ccc2c(NCCc3ccccn3)ccnc2c1`: the inhibition was determined as 6.87%.
With `Cc1[nH]c(C)c(-c2ccc(-c3ccc(OCC(F)(F)F)cc3)nc2)c(=O)c1Cl` the figure was 6.06%; with `O=C(Nc1ccc(OC2CCN(Cc3ccc(F)cc3)CC2)c(Cl)c1)c1ccc(F)cc1`, 7.21%; with `C=CCn1ccc2c3c(N)nc(N)nc3ccc21`, 44.1%.
In the case of `COc1ccc2nccc(N(C)CC3(O)CCN(CCc4ccc5c(c4)NC(=O)CS5)CC3)c2n1` it was 6.32%; in that of `OCCOCCNCc1cccc(C#Cc2cc3ncnc(Nc4ccc(OCc5cccc(F)c5)c(Cl)c4)c3s2)n1`, 1.82%.
With `COc1ccc(-c2cccc(NC(=O)c3ccc(Cl)cc3)c2)cc1CN1CCNCC1`, the inhibition is -0.7%.
In the case of `O=C(Nc1cccc(C(F)(F)F)c1)Nc1nc2ccc([N+](=O)[O-])cc2s1` it was 0.91%; in that of `O=C(Nc1ccc([N+](=O)[O-])cc1)Nc1nc2ccc(Cl)cc2s1`, 1.81%; in that of `CN(C)c1ccc(C2(c3ccccc3)N=C(N)N(CCCc3ccccc3)C2=O)cc1` (stereo not given), 0.65%.
`NC(=O)C1CCN(Cc2ccc(-c3ccc(-c4nc5cc(F)ccc5[nH]4)cc3)cc2)CC1`: the inhibition is 10.8%.
As for `Cc1ccc(S(=O)(=O)N(C)c2ccccc2C(=O)Nc2ccccc2Oc2ccccc2)cc1`, the inhibition was -3.37%.
For the compound `CN1CCC(NCc2ccc(-c3ccc(C(F)(F)F)cc3)cc2)CC1`, the inhibition is 0.62%.
As to `CC(C)c1ccc(NC(=O)NC2CCN(CCCCCNC(=O)/C=C/c3ccc(Cl)c(Cl)c3)CC2)cc1`, the inhibition was -0.17%.
In the case of `CN1CCN(c2ncnc3ccc(NC(=O)Nc4ccc(Cl)c(Cl)c4)cc23)CC1`, the inhibition stood at 5.24%.
Turning to `COc1ccc(-c2ccc(NC(=O)c3cccc(Cl)c3)c(F)c2)cc1CNC(C)C`, the inhibition was determined as 4.55%.
With `Cc1cc2c(NC(=O)NC3CCN(Cc4ccc(Cl)c(Cl)c4)CC3)cccc2cn1` the figure was -3.37%; with `Cc1cccnc1CNc1nccc2c(C)c(C)[nH]c12`, -0.37%.
In the case of `COc1ccc2nccc(N(C)CC3(O)CCC(NCc4cc5c(cn4)OCCO5)CC3)c2n1` (stereo not given), the inhibition came to 1.71%.
Regarding `COc1ccc(NC(=O)c2ccc(-c3nc(-c4ccc(Cl)cc4)cs3)cc2)cc1N1CCN(C)CC1`, the inhibition was found to be 0.9%.
For `Oc1ccc(-c2ccccc2)cc1CN1CCCCC1`, the inhibition was -0.56%.
In the case of `COc1cc2nc(N3CCN(C(=O)c4cccc(I)c4)CC3)nc(N)c2cc1OC`, the inhibition was -0.04%.
Turning to `Cc1cccc(CN2CCCN(Cc3ccc(C(=O)Nc4ccc(Cl)cc4)cc3)CC2)c1`, the inhibition worked out at 7.83%.
Turning to `COc1ccc2nccc([C@@H](O)CN3CCC(NC(=O)C(c4cc5ccccc5s4)N4CCN(c5ccccc5OC)CC4)CC3)c2c1` (stereo not given in full), the inhibition was found to be 0.56%.
As to `Cc1cc(C)c(NC(=O)NC2CCN(CCCCCNC(=O)/C=C/c3ccc(Cl)c(Cl)c3)CC2)c(C)c1`, the inhibition was 3.81%.
With `O=C(Nc1ccc(CN2CCCCC2)cc1)c1ccc(COc2ccc([N+](=O)[O-])cc2)o1` the figure was 0.44%; with `CC(C)CNCc1ccc(-c2cccc(CNC3CCN(Cc4ccccc4)CC3)c2)cc1`, 5.23%; with `O=C(Cn1c2ccccc2c(=O)c2ccc(Cl)cc21)Nc1ccc(C(F)(F)F)cc1`, -1.59%.
Regarding `CCNC(=O)CCc1cccc(Br)c1`, the inhibition is -1.62%.
In the case of `c1ccc(-c2cc(NCCNc3cc(-c4ccccc4)nc4ccccc34)c3ccccc3n2)cc1` it was 15.2%; in that of `Cc1ccc(Nc2nc3cc(Nc4ccnc(Nc5cccc(CS(C)(=O)=O)c5)n4)ccc3o2)cc1`, 0.38%; in that of `CCCCCN1CCC(NC(=O)c2ccc(C(=O)Nc3ccc(C(C)C)cc3)cc2)CC1`, -5.29%.
For the compound `c1ccc(CN2CCC(NCc3ccccc3-c3cccc(CNC4CCCC4)c3)CC2)cc1`, the inhibition worked out at 7.14%.
With `CN(C)Cc1cccc(-c2ccc(NC(=O)c3ccc4c(=O)n(Cc5ccoc5)cnc4c3)cc2)c1`, the inhibition is 24.1%.

(Values after ChEMBL document CHEMBL3433997, “St. Jude Leishmania screening dataset” (2016).)
